Laboratory results: ChEMBL document CHEMBL3988442, “University of Dundee, Small-Polar-MMV Screening Library” (2021)
For part of these data: Entries with a potency or affinity are not part of this list.

Legend:
Parameters in all cases: scale not given: direction of the effect not stated beside the values
[1] = molecular target: Protein translocase subunit SecA (Escherichia coli (strain K12)) (UniProt P10408); test: Assay to Identify E. coli SecA ATPase Inhibitors; assay type: functional; conditions: 30 µM
Protein translocase subunit SecA (Escherichia coli (strain K12)), sequence (P10408 whole entry): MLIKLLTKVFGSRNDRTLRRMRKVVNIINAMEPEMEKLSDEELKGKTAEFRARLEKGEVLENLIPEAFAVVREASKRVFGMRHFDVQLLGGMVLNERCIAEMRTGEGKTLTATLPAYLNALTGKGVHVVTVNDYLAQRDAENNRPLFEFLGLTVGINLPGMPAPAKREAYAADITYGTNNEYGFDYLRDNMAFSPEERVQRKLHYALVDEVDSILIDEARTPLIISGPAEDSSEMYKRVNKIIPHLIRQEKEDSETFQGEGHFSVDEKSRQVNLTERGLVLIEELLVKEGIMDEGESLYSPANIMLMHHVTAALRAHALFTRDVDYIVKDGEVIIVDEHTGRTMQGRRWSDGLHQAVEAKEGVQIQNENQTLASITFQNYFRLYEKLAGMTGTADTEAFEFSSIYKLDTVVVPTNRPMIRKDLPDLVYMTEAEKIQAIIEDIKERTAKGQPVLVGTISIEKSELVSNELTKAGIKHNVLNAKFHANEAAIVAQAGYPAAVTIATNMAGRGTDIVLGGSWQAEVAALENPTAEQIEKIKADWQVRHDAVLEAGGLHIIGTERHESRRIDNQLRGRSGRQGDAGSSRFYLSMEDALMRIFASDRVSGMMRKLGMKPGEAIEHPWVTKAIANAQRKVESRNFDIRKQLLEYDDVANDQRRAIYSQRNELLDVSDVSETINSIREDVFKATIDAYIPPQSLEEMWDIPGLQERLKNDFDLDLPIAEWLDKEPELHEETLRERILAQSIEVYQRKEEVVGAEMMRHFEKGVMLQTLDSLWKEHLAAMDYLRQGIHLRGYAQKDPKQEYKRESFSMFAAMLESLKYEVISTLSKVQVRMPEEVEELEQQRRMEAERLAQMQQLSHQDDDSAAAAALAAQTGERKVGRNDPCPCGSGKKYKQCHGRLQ

[2] = molecular target: T1, Ubiquitin-activating enzyme e1, putative (Leishmania donovani (strain BPK282A1)) (UniProt E9BSI1); test: Leishmania donovani Ubiquitin Activating Enzyme (LdE1); assay type: functional; conditions: 30 µM
T1 sequence (whole entry): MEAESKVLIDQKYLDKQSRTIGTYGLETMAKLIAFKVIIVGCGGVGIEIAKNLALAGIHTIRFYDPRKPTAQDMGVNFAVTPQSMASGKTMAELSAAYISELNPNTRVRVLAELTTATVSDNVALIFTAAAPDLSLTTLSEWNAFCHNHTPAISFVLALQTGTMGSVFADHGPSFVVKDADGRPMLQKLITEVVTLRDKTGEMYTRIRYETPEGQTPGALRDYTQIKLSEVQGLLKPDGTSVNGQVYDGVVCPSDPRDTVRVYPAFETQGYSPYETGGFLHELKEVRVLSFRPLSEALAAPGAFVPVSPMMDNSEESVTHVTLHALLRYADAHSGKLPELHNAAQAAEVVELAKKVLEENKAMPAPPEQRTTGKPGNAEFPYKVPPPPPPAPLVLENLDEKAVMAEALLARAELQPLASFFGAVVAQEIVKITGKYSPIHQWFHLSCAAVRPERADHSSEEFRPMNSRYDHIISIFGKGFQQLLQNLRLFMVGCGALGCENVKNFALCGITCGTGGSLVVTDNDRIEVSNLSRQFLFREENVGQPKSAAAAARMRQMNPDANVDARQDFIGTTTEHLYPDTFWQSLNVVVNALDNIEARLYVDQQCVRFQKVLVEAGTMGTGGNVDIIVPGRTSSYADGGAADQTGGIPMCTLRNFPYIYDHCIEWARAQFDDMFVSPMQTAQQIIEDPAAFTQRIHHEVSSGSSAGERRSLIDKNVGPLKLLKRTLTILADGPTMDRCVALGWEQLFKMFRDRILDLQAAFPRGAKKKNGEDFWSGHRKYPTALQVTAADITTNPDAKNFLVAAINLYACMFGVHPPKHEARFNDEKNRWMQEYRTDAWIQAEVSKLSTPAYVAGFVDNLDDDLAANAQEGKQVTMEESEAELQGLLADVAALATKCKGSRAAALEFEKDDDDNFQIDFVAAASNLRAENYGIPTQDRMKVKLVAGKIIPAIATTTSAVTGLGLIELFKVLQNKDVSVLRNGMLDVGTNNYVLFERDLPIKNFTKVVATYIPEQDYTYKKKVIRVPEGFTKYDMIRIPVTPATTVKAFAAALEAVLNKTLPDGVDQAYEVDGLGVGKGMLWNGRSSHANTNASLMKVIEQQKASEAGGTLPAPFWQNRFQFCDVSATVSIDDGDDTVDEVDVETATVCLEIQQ

[3] = molecular target: AMP-activated protein kinase, AMPK (Homo sapiens) (UniProt P54646+O43741+P54619+Q9UGJ0+Q9Y478+Q13131+Q9UGI9); test: AMP-dependent Kinase enzyme assay. An in vitro enzyme assay that detects ADP turnover that is directly proportional to AMPK activity. This uses naive AMPK that is activated during the assay with MK-8722; assay type: functional; conditions: 30 µM
[4] = molecular target: Sialic acid-binding Ig-like lectin 9 (Homo sapiens) (UniProt Q9Y336); test: Hs-Siglec9 ALPHAscreen SOP 20170721; conditions: 10 µM
Sialic acid-binding Ig-like lectin 9 (Homo sapiens), sequence (Q9Y336 whole entry): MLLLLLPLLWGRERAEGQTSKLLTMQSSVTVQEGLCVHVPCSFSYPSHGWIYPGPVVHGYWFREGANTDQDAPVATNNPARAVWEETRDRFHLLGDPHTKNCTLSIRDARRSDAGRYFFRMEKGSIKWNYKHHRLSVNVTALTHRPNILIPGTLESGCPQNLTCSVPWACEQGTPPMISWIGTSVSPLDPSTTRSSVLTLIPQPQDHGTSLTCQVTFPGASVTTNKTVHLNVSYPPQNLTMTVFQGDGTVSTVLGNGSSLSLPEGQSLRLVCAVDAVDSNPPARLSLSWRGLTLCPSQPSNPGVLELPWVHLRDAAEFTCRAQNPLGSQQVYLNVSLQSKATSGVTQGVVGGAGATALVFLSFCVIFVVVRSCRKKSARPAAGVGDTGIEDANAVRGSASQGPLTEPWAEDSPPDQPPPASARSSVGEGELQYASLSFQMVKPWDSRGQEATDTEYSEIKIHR

Trypanosoma cruzi = test: Trypanosoma cruzi phosphomannomutase and mannose-1-phosphate guanylyltransferase assay; assay type: functional; conditions: 10 µM
[5] = molecular target: T2, Arginase-2, mitochondrial (Homo sapiens) (UniProt P78540); test: in vitro enzyme assay to detect the production of urea directly proportional to the activity of Arginase II; assay type: functional; conditions: 33.3 µM; also: in the data most compounds retested in dose-response had high values
T2 sequence (whole entry): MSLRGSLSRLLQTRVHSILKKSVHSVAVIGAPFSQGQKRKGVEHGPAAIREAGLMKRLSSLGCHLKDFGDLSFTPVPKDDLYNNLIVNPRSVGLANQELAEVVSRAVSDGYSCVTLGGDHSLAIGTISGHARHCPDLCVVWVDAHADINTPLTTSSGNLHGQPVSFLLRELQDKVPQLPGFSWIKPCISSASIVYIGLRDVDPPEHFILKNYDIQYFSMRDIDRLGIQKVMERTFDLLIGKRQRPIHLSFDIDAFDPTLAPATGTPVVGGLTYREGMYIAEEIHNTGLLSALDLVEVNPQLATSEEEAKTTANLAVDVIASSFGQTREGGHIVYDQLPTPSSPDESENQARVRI

[6] = molecular target: T3, Proteasome subunit beta (Trypanosoma cruzi) (UniProt O96673); test: Trypanosoma cruzi proteasome chymotrypsin-like activity (TcProtChymo) assay.; also: in the data most compounds retested in dose-response had high values; assay type: functional; conditions: 9.37 µM
T3 sequence (whole entry): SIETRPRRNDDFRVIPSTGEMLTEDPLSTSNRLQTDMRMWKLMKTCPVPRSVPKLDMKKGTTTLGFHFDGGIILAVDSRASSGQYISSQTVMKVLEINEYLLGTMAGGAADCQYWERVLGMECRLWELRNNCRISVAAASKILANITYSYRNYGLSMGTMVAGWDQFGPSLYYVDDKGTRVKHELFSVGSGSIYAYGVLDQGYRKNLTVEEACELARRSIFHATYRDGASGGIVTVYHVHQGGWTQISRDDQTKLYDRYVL

Homo sapiens = species on record: Homo sapiens; test: To identify inhibition of the IFN signalling (Jak-Stat) pathway via expression of an eGFP reporter gene under the control of an IFN-stimulated response element (ISRE) containing MxA promoter.; assay type: functional; conditions: 30 µM
[7] = molecular target: T4, Tyrosyl-tRNA synthetase, putative (Trypanosoma cruzi (strain CL Brener)) (UniProt Q4DSP6); test: Trypanosoma cruzi tyrosyl tRNA synthetase (TcYRS) _High Tyrosine SOP; assay type: functional; conditions: 30 µM; also: in the data most compounds retested in dose-response had high values
T4 sequence (whole entry): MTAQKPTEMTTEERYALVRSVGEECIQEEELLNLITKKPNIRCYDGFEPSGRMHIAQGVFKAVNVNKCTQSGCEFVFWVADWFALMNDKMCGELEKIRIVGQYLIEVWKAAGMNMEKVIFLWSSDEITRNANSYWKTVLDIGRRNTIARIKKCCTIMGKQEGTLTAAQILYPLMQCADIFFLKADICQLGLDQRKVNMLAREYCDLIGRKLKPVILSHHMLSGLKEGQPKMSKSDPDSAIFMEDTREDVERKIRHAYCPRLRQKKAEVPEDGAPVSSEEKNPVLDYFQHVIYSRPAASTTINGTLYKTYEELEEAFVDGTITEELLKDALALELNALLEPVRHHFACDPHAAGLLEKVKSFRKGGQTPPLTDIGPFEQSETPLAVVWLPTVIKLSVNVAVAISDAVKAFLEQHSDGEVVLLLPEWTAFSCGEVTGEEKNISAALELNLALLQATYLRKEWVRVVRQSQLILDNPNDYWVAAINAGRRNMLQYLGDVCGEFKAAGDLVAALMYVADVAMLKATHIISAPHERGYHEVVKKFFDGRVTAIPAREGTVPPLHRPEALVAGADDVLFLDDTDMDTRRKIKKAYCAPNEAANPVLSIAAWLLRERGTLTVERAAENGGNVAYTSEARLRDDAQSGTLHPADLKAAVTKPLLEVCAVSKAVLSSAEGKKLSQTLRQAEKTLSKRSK

[8] = molecular target: T4, Tyrosyl-tRNA synthetase, putative (Trypanosoma cruzi (strain CL Brener)); test: Trypanosoma cruzi tyrosyl tRNA synthetase (TcYRS) SOP; assay type: functional; conditions: 30 µM
[9] = molecular target: Chromo domain-containing protein 1 (Saccharomyces cerevisiae (strain ATCC 204508 / S288c) (Baker's yeast)) (UniProt P32657); test: ScCHD-1 Enzyme Inhibition Assay; assay type: functional; conditions: 30 µM; also: in the data most compounds retested in dose-response had high values
Chromo domain-containing protein 1 (Saccharomyces cerevisiae (strain ATCC 204508 / S288c) (Baker's yeast)), sequence (P32657 whole entry, the tested form may be a part): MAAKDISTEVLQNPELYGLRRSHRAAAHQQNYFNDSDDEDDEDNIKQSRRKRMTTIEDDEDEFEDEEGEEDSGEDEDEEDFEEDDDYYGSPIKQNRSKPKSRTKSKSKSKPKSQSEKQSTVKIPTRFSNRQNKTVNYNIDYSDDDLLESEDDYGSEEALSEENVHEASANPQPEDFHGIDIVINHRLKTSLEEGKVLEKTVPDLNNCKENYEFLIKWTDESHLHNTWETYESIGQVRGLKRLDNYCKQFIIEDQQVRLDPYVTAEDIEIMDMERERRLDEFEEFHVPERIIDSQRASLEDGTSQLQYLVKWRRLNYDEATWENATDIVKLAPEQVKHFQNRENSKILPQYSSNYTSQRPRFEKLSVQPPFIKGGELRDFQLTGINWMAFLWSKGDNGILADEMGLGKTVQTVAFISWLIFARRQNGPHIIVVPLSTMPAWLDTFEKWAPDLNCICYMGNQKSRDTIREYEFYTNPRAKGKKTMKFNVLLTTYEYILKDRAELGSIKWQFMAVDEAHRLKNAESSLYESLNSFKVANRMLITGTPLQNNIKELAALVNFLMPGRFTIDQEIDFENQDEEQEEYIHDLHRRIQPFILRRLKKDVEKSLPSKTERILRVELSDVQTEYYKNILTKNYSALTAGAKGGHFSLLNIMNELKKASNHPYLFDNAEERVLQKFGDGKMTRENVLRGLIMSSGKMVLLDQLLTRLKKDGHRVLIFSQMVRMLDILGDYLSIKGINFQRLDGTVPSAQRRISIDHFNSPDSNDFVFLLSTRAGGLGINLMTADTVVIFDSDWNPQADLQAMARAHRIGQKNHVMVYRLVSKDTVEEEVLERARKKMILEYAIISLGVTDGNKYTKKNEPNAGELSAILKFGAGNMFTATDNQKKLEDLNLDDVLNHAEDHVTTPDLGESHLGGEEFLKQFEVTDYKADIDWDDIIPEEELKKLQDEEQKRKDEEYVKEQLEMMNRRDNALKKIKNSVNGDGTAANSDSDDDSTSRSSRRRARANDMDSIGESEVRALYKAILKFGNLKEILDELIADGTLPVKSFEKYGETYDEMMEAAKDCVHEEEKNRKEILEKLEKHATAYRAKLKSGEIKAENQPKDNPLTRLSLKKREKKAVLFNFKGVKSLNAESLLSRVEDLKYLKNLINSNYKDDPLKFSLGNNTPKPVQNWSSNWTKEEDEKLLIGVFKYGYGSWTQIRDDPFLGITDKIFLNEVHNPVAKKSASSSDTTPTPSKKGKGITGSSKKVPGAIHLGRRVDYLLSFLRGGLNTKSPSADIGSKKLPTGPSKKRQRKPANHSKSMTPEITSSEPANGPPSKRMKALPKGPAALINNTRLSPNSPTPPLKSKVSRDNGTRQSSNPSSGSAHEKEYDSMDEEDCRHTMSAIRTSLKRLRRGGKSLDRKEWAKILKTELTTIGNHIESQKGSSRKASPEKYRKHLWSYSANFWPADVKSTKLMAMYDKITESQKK

SMILES | Percent Effect [1] | Percent Effect [2] | Percent Effect [3] | Percent Effect [4] | Percent Effect (Trypanosoma cruzi) | Percent Effect [5] | Percent Effect [6] | Percent Effect (Homo sapiens) | Percent Effect [7] | Percent Effect [8] | Percent Effect [9]
OC(CN1CCN(Cc2nnc(C3CC3)o2)CC1)c1ccccc1 (stereo unspecified) | -4.5% | 10.1% | -8.23% | 15.1% | -3.31% | 1.9% | -3.19% | 17.6% | 2.46% | 13.9% | -2.36%
Cc1ccc(N2CCCC3(COCCN(c4nccs4)C3)C2)nn1 (stereo unspecified) | 0.955% | 0% | -4.27% | 3.78% | 1.79% | 1.2% | 11.7% | -6.58% | 5.21% | 3.7% | -1.92%
CN(C)C(=O)CNC(=O)Nc1cccc(Cl)c1SC(F)F | -3.28% | 1.39% | 2.42% | 11.5% | -7.09% | 1.77% | 1.05% | -0.391% | 1.05% | -2.56% | 0.00979%
Cc1nn(C(C)C)c(C)c1NC(=O)c1ccncc1 | -2.46% | 16.4% | -7.09% | 5.06% | 5.56% | 0.399% | 16.5% | -7.45% | 10.4% | 11.1% | -7.44%
Cc1cnc2c(S(=O)(=O)NCC3CCN(C4CC4)C3)cccc2c1 (stereo unspecified) | -4.76% | -2.63% | -3.93% | -5.34% | 5.32% | -3.6% | -7.53% | -27.5% | 11.3% | 6.17% | 6.25%
O=C1NCCCCC1Sc1nnc(-c2cccnc2)n1C1CC1 (stereo unspecified) | -2.96% | 2.74% | 5.81% | 0.732% | -2.55% | 0% | 9.23% | -4.55% | 7.53% | 12.5% | -6.68%
O=C1COC2(CCN(Cc3cccs3)CC2)CN1c1ccccc1 | -2.08% | 5.48% | 0.847% | 2.36% | -1.39% | -2.4% | 7.62% | -0.737% | 3.12% | 3.7% | -0.651%
Cc1cc(CN2CCN(C(c3ccccc3)c3ccccc3)CC2)no1 | -4.43% | 12.7% | -1.9% | 14.9% | -2.55% | 1.14% | 2.87% | 15.5% | 8.37% | 11.4% | -8.11%
CC[C@@]1(O)CCN(C(=O)c2ccc(-c3cccc(F)c3)cc2)C[C@H]1O | -2.8% | 4.17% | -2.66% | -8.29% | -3.6% | 0.883% | 13.3% | 16.4% | 2.1% | 10.3% | -3.01%
CCC(=O)NCc1cc(Br)ccc1OC(F)F | -4.17% | 8% | -2.35% | 7.52% | 3.41% | 1.04% | 13.6% | -8.01% | 9.29% | 18.5% | -6.17%
CCN(CC)c1ccc(C(=O)N(C)Cc2c(C)noc2C)cn1 | -4.04% | 10.5% | -4.84% | -2.69% | -7% | 10.1% | -5.84% | 10.8% | 3.45% | 11.1% | -1.15%
Cc1nc(CN2CCCC(Cn3cc(CCO)nn3)C2)c[nH]1 (stereo unspecified) | -1.16% | 0% | -4.62% | 20.6% | 5.21% | 0.952% | 5.17% | -10.1% | 1.59% | 9.76% | -7.08%
CNc1cncc(C2CCCN2Cc2ccccn2)n1 (stereo unspecified) | -2.75% | -4.05% | 3.64% | 7.85% | 2.37% | 1.62% | 29.5% | -2.5% | 9.68% | 9.09% | -18.3%
O=C(CSC1=NS(=O)(=O)c2cc(F)ccc2N1)c1ccc(Cl)cc1 | -1.43% | 0% | 2.41% | -0.28% | -5.42% | 4.52% | 6.44% | 11.1% | 4.23% | 11.5% | -7.8%
c1ccc(-c2nccc(CNCC3CCCN3c3cccnn3)n2)cc1 (stereo unspecified) | -3.71% | -18.4% | 3.25% | -4.68% | -0.94% | 0.383% | -0.501% | 20.1% | 6.37% | -2.44% | 11.3%
CC(=O)N1CCC(Oc2ccc(C#N)cn2)CC1 | -4.01% | 8.22% | 1.71% | 12.9% | 2.94% | 7.27% | 4.44% | 11.1% | 4.3% | 12.5% | -5.65%
Cc1nc(COc2cccc(C#N)c2)no1 | -1.52% | 21.1% | -5.19% | 8.22% | 5.13% | -0.36% | 8.21% | -0.09% | 10.3% | 25.9% | -8.11%
O=C(NCCC(=O)N1CCCc2ccccc21)c1c(O)cc(F)cc1F | -5.79% | 10.4% | -0.269% | 9.22% | 6.95% | -1.47% | 11.1% | 22.7% | -0.952% | -49.4% | -16.6%
CC(C)(C)SCCCC(=O)N1CCC(Nc2cccnn2)CC1 | -1.17% | -2.7% | -6.83% | 13.1% | 0.283% | -1.6% | -1.98% | 8.77% | 4.43% | 6.17% | 0.803%
Cc1cnn(CC2CCCN2C(=O)CCc2nc3ccccc3[nH]2)c1 (stereo unspecified) | -4.12% | 7.59% | -2.81% | 11.1% | 4.82% | 0.38% | -3.69% | -14.8% | 1.48% | 8.86% | -1.08%
CCc1ncc2c(n1)CN(C(=O)COC)C2 | -3.52% | 8.22% | -3.13% | -3.99% | 2.55% | 1.36% | 12.1% | 8.48% | 9.68% | 22.5% | -4.35%
